HEK293 cAMP cs – parental HEK293 cAMP activation (counter-screen) | AID 938 | Potency, µM (highest dose often 57.1 µM), inactives show at the top dose activation, actives largely listed as activators | 73,000 compounds, 2.5% hits | parental HEK293 CNG cAMP sensor, membrane potential fluorescence; note: % of control where 0% means no effect; nearly all actives have a fitted effect of over 55% in size
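Parental HEK 293 cells stably expressing a modified CNG channel (no TSHR) report cAMP rise as membrane depolarization. Membrane potential dye with 100 uM RO 20-1724 was loaded for 60 min at room temperature, then compound added for 30 min; fluorescence read at 590 nm.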
Caspase-7 inhib – allosteric or competitive inhibitors of human caspase-7; recombinant caspase-7, Ac-DEVD-AFC fluorescence rate; AID 889; P55210; Potency, µM (top dose mostly 57.5 µM), inactives show at the top dose activity change, negative = inhibition, hits mostly inhibitors; 75,000 compounds, 0.02% hits; active = well fitted inhibition curve with a large enough effect in the main read-out, with a control signal flat, not every such curve was filed as active; inconclusive = small, poorly fitted or top-dose-only effect, or a change in a side signal; note: % of control where 0% means no effect
TSHR ag – activates the human thyroid stimulating hormone receptor; P16473; HEK293-CNG-TSHR cells (CNG channel as cAMP sensor), membrane potential dye, cAMP; Potency, µM (series often up to 57.1 µM), inactives show at the top dose activation, usual class: activators; 73,000 compounds, 0.48% hits; active = well fitted activation curve with a large enough effect in the main read-out, with a control signal flat, not every such curve was filed as active; inconclusive = small, poorly fitted or top-dose-only effect, or a change in a side signal; inactive = no such curve, though single readings can be large or run the other way; % of control where 0% means no effect;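 note: the control signal comes from parental cells without the receptor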
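HEK 293 cells stably expressing TSHR and a modified CNG channel, with CNG-only parental cells as counterscreen, were preloaded 60 min at room temperature with membrane potential dye containing 100 uM RO 20-1724. Compound exposure was 30 min, and depolarization was read as fluorescence at 590 nm.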
CRE-bla Fsk – CRE-bla signaling modulation under forskolin stimulation; CHO CRE-bla reporter (cAMP response element driving beta-lactamase), forskolin EC10, beta-lactamase ratio; Potency, µM (doses to about 38.2 µM), for the others: at the highest dose activity change, negative = inhibition, usual class: activators; 71,000 compounds, 2.5% hits; active = well fitted activation curve with a large enough effect in the signal ratio, with a control signal flat, not every such curve was filed as active; inconclusive = small, poorly fitted or top-dose-only effect, or effect the other way, or a change in a side signal; the % refers to the signal ratio; note: % of control where 0% means no effect
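Reporter-gene assay: CHO cells with beta-lactamase behind cAMP responsive elements, co-treated with compound and EC10 NKH 477 for 3 hours at 37 degrees Celsius. Activity came from the 460/530 nm CCF4 emission ratio.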
Caspase-1 inhib – caspase-1 (human) inhibition, allosteric or competitive; P29466; Caspase-1 enzyme, Ac-WEHD-AFC fluorogenic rate; Potency, µM (titrated, usually from 57.5 µM), inactives show at the highest dose activity change, negative = inhibition, actives largely listed as inhibitors; 75,000 compounds, 0.03% hits;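 note: plate controls were vehicle for no effect and no substrate for full effect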
USP2a inhib – blocks human ubiquitin-specific protease USP2a; AID 927; USP2a enzymatic assay, qHTS inhibition; O75604; Potency, µM (titrated, usually from 38.3 µM), without a hit: at the top dose activity change, negative = inhibition, most hits filed as inhibitors; 60,000 compounds, 0.1% hits; note: nearly all actives have a fitted effect of over 60% in size
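Inhibition is measured in a cell-free coupled assay with 20 nM USP2 core, 20 nM Ub-PLA2 and 20 uM NBD C6-HPC, 2.5 h incubation. Activity normalized to NEM control.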
Numbers without * were called inactive; ? = inconclusive; nt = not tested or not shown; [ ] = dose if it differs, or a comment. This is a sample that favours compounds with a hit; in the whole collection about 5% have one here. Unless noted, calls come from the whole dose curve; as a rule, active = well fitted curve in the direction sought with a large enough effect; inconclusive = small, poorly fitted or top-dose-only effect, or another doubt; inactive = no such curve, though single readings can be large; an effect the other way counts as inactive or inconclusive. Potency is the fitted concentration of half-maximal effect.

SMILES	HEK293 cAMP cs	Caspase-7 inhib	TSHR ag	CRE-bla Fsk	Caspase-1 inhib	USP2a inhib
CN(C)CCSCCO	0%[11.4 µM]	1%[11.5 µM]	4%[11.4 µM]	3%[7.6 µM]	-1%[11.5 µM]	nt
CC(C)Sc1nc(NCc2ccco2)c2c3c(sc2n1)COC(C)(C)C3	4%	0%	11%	2%	2%	-5%
O=C(CN1C(=O)c2ccccc2C1=O)[C@@H](O)CN1C(=O)c2ccccc2C1=O	-7%[11.4 µM]	-3%[11.5 µM]	4%[11.4 µM]	-1%[7.6 µM]	5%[11.5 µM]	nt
O=C(CSc1nc(-c2ccccc2)nc2c1CCCC2)N1CCOCC1	23%	1%	13µM*	1%	-2%	12%
O=c1cc(CN2CCOCC2)c2c(ccc3ccccc32)o1	?	-2%	?	18%	-4%	-6%
O=C(O)c1cc2ccccc2c(S(=O)(=O)O)c1O	2%[11.4 µM]	1%[11.5 µM]	6%[11.4 µM]	-9%[7.6 µM]	1%[11.5 µM]	nt
N=c1c(C(=O)NCc2ccco2)cc2c(=O)n3ccccc3nc2n1Cc1ccc(Cl)cc1	-78%	?	?	2.5µM*	nt	34%
CCN(C1CCCCC1)S(=O)(=O)c1cn(C)c(=O)n(C)c1=O	3.2µM*	-13%	?	?	-7%	nt
CC(=O)NCCNc1nc(-c2cccc(C#N)c2)nc2ccccc12	-17%	-1%	-5%	13µM*	2%	51%
CC(C)C[C@@H](N)C(=O)Nc1ccc2ccccc2c1	-2%[11.4 µM]	-1%[11.5 µM]	1%[11.4 µM]	-9%[7.6 µM]	0%[11.5 µM]	nt
COc1ccccc1-c1c(C)c(C)nc(N)c1C#N	14%	0%	-4%	13%	1%	-8%
O=C1[C@@H]2C=CC=CC2=NC(=S)N1CCN1CCC(=C(c2ccc(F)cc2)c2ccc(F)cc2)CC1	?	-1%	?	-9%	2%	24%
C=CCN(CC=C)c1nc2ccccc2nc1C(C#N)C(=O)OCCOC (stereo unspecified)	?	?	?	16µM*	nt	9%
CC1CCc2sc3c(c2C1)c1ncnn1c(=O)n3CC(=O)c1ccc(Br)cc1 (stereo unspecified)	16µM*	-2%	?	-1%	-1%	5%
C=CCn1c(SCn2nnc3ccccc3c2=O)nc2scc(-c3cccs3)c2c1=O	-7%	-2%	3%	2µM*	-1%	34%
Cc1nc2oc3c(NCc4ccccn4)ncnc3c2c2c1COC(C)(C)C2	6%	0%	-4%	?	-2%	16%
COCCNS(=O)(=O)c1cc(-c2nn(C)c(=O)c3ccccc23)ccc1C	13%	1%	2%	13µM*	2%	nt
COc1cccc2c1[C@H](CO)N1[C@H](C#N)[C@@H]3C[C@H](C(=O)O)[C@@H]([C@@H]1C2)N3C	3%[11.4 µM]	-2%[11.5 µM]	0%[11.4 µM]	?	2%[11.5 µM]	nt
C[C@@](O)(CNS(=O)(=O)c1ccccc1)c1ccccc1	-5%[11.4 µM]	1%[11.5 µM]	1%[11.4 µM]	-1%[7.6 µM]	-2%[11.5 µM]	nt
c1ccc(-c2cnc(CSc3ncnc4sccc34)o2)cc1	16µM*	2%	?	2%	5%	18%
CCCn1c(-c2ccc(F)cc2)nc2c(NCCCCN(CC)CC)nc(C)nc21	?	-14%	?	22%	1%	nt
Cn1c(/C(C#N)=C(\O)CN2CCN(Cc3ccccc3)CC2)nc2ccccc21	32µM*	0%	?	-6%	-1%	18%
Cn1c(C(=O)N2CCN(c3ccc(F)cc3)CC2)cc2c(=O)n(C)c3ccccc3c21	0%	1%	-9%	-8%	1%	nt
COc1ccccc1-c1cc(C(=O)Nc2cc(C)n(Cc3ccc(Cl)cc3)n2)no1	3.2µM*	0%	?	9%	1%	14%
COc1ccc(CN(C(=O)CN2C(=O)C(C)Oc3ccccc32)C2CCCC2)c(OC)c1 (stereo unspecified)	25µM*	0%	?	17%	3%	25%
SMILES	HEK293 cAMP cs	Caspase-7 inhib	TSHR ag	CRE-bla Fsk	Caspase-1 inhib	USP2a inhib
COc1cccc(-n2ccnc2SCC(=O)Nc2ccccc2)c1	-1%	-2%	-1%[11.4 µM]	-5%	0%	0%
CCCNC(=O)c1c(N)n(-c2cccc(OC)c2)c2nc3ccccc3nc12	5%	?	7%	?	nt	32%
Cc1ccc(-c2nnn(CC(=O)N(Cc3ccco3)C(C(=O)NC(C)(C)C)c3cccs3)n2)o1 (stereo unspecified)	20µM*	-4%	?	-1%	-10%	32%
COc1ccc(CNc2nc(-c3ccc(C(=O)N(C)C)cc3)nc3ccccc23)c(OC)c1	22%	-4%	25µM*	1µM*	-3%	17%
N#Cc1nc(Cc2ccccc2)oc1N1CCC(Cc2ccccc2)CC1	?	2%	?	?	-1%	-9%
NC(=S)NNC(N)=S	0%	0%	6%	2%	-1%	nt
CCSc1nnc(-c2cccc(S(=O)(=O)N(C)C)c2)n1-c1cc(OC)ccc1OC	5µM*	0%	?	14%	1%	11%
O=C1C2=CC[C@H]3C(=O)N(C4CCCCC4)C(=O)[C@@H]3[C@@H]2[C@H](O)[C@@H]2O[C@H]12	4%[11.4 µM]	-14%[11.5 µM]	5%[11.4 µM]	nt	-7%[11.5 µM]	nt
O=C(O)/C=C\[C@H](O)c1ccc(Cl)cc1	?	0%	?	-8%	2%	1%
C=C[C@@](C)(O)CC[C@H]1[C@]2(C)CCCC(C)(C)[C@H]2CC[C@]1(C)O	-7%	nt	nt	?	nt	nt
CCCCn1c(NCc2ccccn2)nc2ccccc21	?	1%	?	?	0%	8%
O=C(O)CCCNc1cc(N2CCC3(CC2)OCCO3)c2noc3c2c1C(=O)c1ccccc1-3	-24%	-13%	-19%	10µM*	?	14%
COC(=O)c1cc2sccc2n1CC(=O)Nc1ccc(OC)c(OC)c1OC	2%	1%	3%[11.4 µM]	2%	0%	17%
COc1ccc(C2(C)NC(=O)N(Cc3cc(Cl)cc4c3OCOC4)C2=O)cc1OC (stereo unspecified)	16µM*	-2%	?	?	0%	19%
O=S(O)O.O=S(O)O.[Co].[NH2-].[NH2-].[NH2-].[NH2-]	21%[11.4 µM]	2%[11.5 µM]	3%[11.4 µM]	-4%[7.6 µM]	1%[11.5 µM]	nt
COc1ccc(CNC(=O)C(OC(C)=O)c2ccccn2)cc1 (stereo unspecified)	7.9µM*	2%	?	1%	-3%	-5%
COc1ccccc1S(=O)(=O)Cc1ccc(C(=O)N2CCN(c3cccc(Cl)c3)CC2)o1	5µM*	-3%	?	-27%	-3%	44%
Cn1cc(/C=N/n2cnc3scc(-c4ccc(Cl)cc4)c3c2=O)c2ccccc21	14%	-8%	9%	1µM*	-9%	8%

From PubChem
